Measurements: PubChem BioAssay AID743446 (Broad Institute, 2014)
Results with a measured potency or affinity are listed apart. Calls of active or inactive are those of the source. The rule behind the calls is not given here.

assay: viability loss in HEK293 cells – cell-based, plate reader, cherry-picked samples, cytotoxicity control, dose response (AID 743446); settings: active compounds read low; at 26 µM unless noted

SMILES | max activity
C[C@@H]1CN([C@@H](C)CO)C(=O)c2cccc(NC(=O)c3ccc(-c4nccs4)cc3)c2O[C@@H]1CN(C)C(=O)Nc1ccc(C(F)(F)F)cc1 | -9.8% (inactive)
C[C@H](CO)N1C[C@H](C)[C@@H](CN(C)S(=O)(=O)c2cccs2)Oc2c(cccc2N(C)C)C1=O | 11.4% [at 6 µM] (inactive)
CCCCn1nnnc1C(c1cc2ccccc2o1)N1CCN(c2ccncc2)CC1 (stereo unspecified) | 11.8% (inactive)
Cc1ccc(C)c(S(=O)(=O)N(C(=O)c2ccncc2)c2ccc(OC(=O)c3ccncc3)cc2)c1 | 13.7% (inactive)
C=CCNC(=O)c1c(Cl)nc(C)c([N+](=O)[O-])c1C | 11.7% [at 0.1 µM] (inactive)
Cc1ccc(S(=O)(=O)N(C)C[C@H]2Oc3cc(Br)ccc3S(=O)(=O)N([C@H](C)CO)C[C@H]2C)cc1 | 10.1% [at 1.6 µM] (inactive)
N#C[C@@H]1[C@H](c2ccc(C#Cc3cccc(F)c3)cc2)[C@@H](CO)N1C(=O)C1CCC1 | 22.1% [at 12 µM] (inactive)
O=C1CC(c2ccc3c(c2)OCO3)Sc2nc3ccccc3n21 (stereo unspecified) | -8.84% [at 0.38 µM] (inactive)
CCCCN(Cc1ccccc1)S(=O)(=O)c1cc2c(cc1Br)CC(C)N2C(C)=O (stereo unspecified) | 18.2% [at 0.38 µM] (inactive)
O=C(O)c1cccc(-c2nc3ccccc3[nH]2)c1 | -25.9% [at 0.38 µM] (inactive)
CCCc1nc(SCC(=O)N2CCC(Cc3ccccc3)CC2)c2c(=O)n(C)c(=O)n(C)c2n1 | 11.8% [at 0.05 µM] (inactive)
